Bioassay records: PubChem BioAssay, National Center for Advancing Translational Sciences (NCATS)
PINK1 modulator = modulators of PINK1 expression; Potency, µM (highest dose often 76.6 µM), for the others: top-dose activation (PINK1 increase), hits mostly activators; 0.2% of 410,000 active; PINK1 immunofluorescence, high-content cytometry, 24 h; active means well fitted activation curve with a large enough effect; inconclusive means small, poorly fitted or top-dose-only effect; cell line not stated here; further: % of control where 0% means no effect; nearly all actives have a fitted effect of over 65% in size
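Cells are seeded, rested 12 hours, then given compound at five concentrations or DMSO for 24 hours. After fixation, blocking and antibody staining, PINK1 amount and mitochondrial localization are scored; CCCP serves as control.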
KB-3-1 cytotox = kills parental KB-3-1 adenocarcinoma cells; KB-3-1 viability, CellTiter-Glo ATP luminescence, 72 h; Potency, µM (doses to about 46.1 µM), most hits filed as cytotoxic; 1.4% of 400,000 active; AID 1347075; further: on the % scale 0 is the no-effect control and ±100 the full control effect; nearly all actives have a fitted effect of over 60% in size
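72 h, 37 °C compound treatment of KB-3-1 parental cells; CellTiter-Glo added, 10 min, luminescence read. Data corrected against DMSO-only plates and normalized before curve fitting.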
ALOX12 inh = inhibitors of human 12S-lipoxygenase ALOX12; 1.1% of 580,000 active; purified 12hLO, xylenol orange hydroperoxide absorbance; Potency, µM (top dose mostly 108 µM), for the others: at the top dose activity change, negative = inhibition, most hits filed as inhibitors; further: on the % scale 0 is the no-effect control and ±100 the full control effect
Target sequence (P18054 whole entry, looked up): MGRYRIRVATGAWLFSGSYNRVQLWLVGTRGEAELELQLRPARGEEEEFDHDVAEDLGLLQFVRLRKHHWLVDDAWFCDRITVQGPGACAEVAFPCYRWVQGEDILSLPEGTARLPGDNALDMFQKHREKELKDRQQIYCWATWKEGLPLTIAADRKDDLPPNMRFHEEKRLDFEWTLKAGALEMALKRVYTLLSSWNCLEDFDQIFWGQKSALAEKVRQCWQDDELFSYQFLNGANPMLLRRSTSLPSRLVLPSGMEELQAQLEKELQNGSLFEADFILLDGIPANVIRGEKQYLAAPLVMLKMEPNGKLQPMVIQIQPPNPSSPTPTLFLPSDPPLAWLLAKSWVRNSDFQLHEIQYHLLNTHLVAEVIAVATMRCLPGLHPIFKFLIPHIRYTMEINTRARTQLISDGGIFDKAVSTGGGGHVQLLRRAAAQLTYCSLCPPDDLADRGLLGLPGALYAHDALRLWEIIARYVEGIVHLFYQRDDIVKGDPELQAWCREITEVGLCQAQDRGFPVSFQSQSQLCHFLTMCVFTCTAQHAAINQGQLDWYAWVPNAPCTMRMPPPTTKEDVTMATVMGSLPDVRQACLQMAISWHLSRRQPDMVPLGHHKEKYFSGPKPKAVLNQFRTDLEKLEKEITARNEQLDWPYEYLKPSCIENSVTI
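Purified human 12hLO (150 nM final) in 25 mM Hepes, 0.01% Triton X-100, pH 7.0 was preincubated 15 min at room temperature with compound. Then 40 uM arachidonic acid was added, 30 min. Hydroperoxide was read by Fe-XO absorbance ratio 573/405 nm.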
KB-V1 MDR tox = kills drug-selected multidrug resistant KB-V1 cells | KB-V1 MDR cells viability, CellTiter-Glo, 72 h | Potency, µM (highest dose often 46.1 µM), hits mostly cytotoxic | 3.4% of 400,000 active; further: on the % scale 0 is the no-effect control and ±100 the full control effect; nearly all actives have a fitted effect of over 60% in size
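Cells of the MDR subline KB-V1 are plated, dosed with compound at multiple concentrations, and incubated 72 h at 37 degrees C; CellTiter-Glo is then added and luminescence read after 10 min.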
SW480 rereplic = DNA re-replication induction in SW480 cells; 1.8% of 340,000 active; SW480 DNA re-replication, Hoechst DNA content imaging, 48 h; Potency, µM (doses to about 46.1 µM), without a hit: top-dose re-replication activation, actives largely listed as activators; further: % of control where 0% means no effect; nearly all actives have a fitted effect of over 55% in size
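Hoechst fluorescence of nuclei (405 nm excitation, 500-530 nm emission) measured by plate-scanning imager after 48 hr compound exposure at 37 C; re-replication scored as increased number of nuclei with elevated intensity.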
MCF10A rereplic = inducers of DNA re-replication in MCF 10A breast cells | AID 624296 | 2.9% of 350,000 active | MCF 10A DNA re-replication, Hoechst nuclear intensity, 48 h | Potency, µM (titrated, usually from 46.1 µM), for inactives: at the top dose activity, positive = re-replication, most hits filed as activators; further: % of control where 0% means no effect; nearly all actives have a fitted effect of over 50% in size
The depositor's hits bear a star; [ ] = remark or other dose. Most compounds without a hit are left out; they make up all but 5.8% or so of the library. Unless noted, the call rests on the fitted dose curve; in most records, active means well fitted curve in the direction sought with a large enough effect; inconclusive means small, poorly fitted or top-dose-only effect, or another doubt; inactive means no such curve, though single readings can be large; an effect the other way counts as inactive or inconclusive. Potency means the concentration at half of the fitted maximal effect.

COc1ccccc1N1CCN(c2ncnc3c2oc2ccccc23)CC1 was read as PINK1 modulator 7%, KB-3-1 cytotox 5.8µM*, ALOX12 inh 33%, KB-V1 MDR tox 6.5µM*, SW480 rereplic 21µM* and MCF10A rereplic 3.3µM*.
O=C(NC1CCN(c2cc(-c3ccc(Cl)cc3)[nH]n2)C1)c1ccc(Br)o1 (centres undefined) was read as ALOX12 inh 14%.
CCN(CC)c1ccc2cc(S(=O)(=O)c3ccc(C)cc3)c(=O)oc2c1 was read as PINK1 modulator 0%, KB-3-1 cytotox inactive, ALOX12 inh -15%, KB-V1 MDR tox inactive, SW480 rereplic 3.3µM* and MCF10A rereplic 2.6µM*.
For CCOP(=O)(OCC)c1nc(-c2cccs2)oc1NCc1ccccc1 the results were ALOX12 inh 11%.
CC1CC(C)CN(CCCNC(=O)c2ccc3c(c2)N(Cc2ccccc2)C(=O)c2ccccc2S3=O)C1 (centres undefined) was read as PINK1 modulator 0%, KB-3-1 cytotox inactive, ALOX12 inh -10%, KB-V1 MDR tox inactive, SW480 rereplic inconclusive and MCF10A rereplic 12µM*.
C(=Nc1ccccc1-c1ccccc1N=Cc1ccc2ccccc2c1)c1ccc2ccccc2c1 was read as ALOX12 inh -18%.
Screening C(=Cc1cccnc1)c1ccncc1 returned PINK1 modulator -3%, KB-3-1 cytotox inactive, ALOX12 inh -2%, KB-V1 MDR tox inactive, SW480 rereplic -2% and MCF10A rereplic 0%.
`c1ccc2[nH]c(CN3CCN(c4ncnc5c4oc4ccccc45)CC3)nc2c1` gave PINK1 modulator -1%, KB-3-1 cytotox inactive, ALOX12 inh -8%, KB-V1 MDR tox inactive, SW480 rereplic -3% and MCF10A rereplic -4%.
Screening CCc1noc(-c2cccn3c(CNC(=O)c4cc(Cl)ccc4F)nnc23)n1 returned ALOX12 inh 86%.
For Cc1nn(-c2cccc(Br)c2)c(C)c1[C@@H]1C=C[C@@H](NS(C)(=O)=O)C1 the results were ALOX12 inh 11µM*.
For CCOc1cc(NC(=O)CC(C)C)c(OCC)cc1NC(=O)CCn1nnc2ccccc21 the results were PINK1 modulator -2%, KB-3-1 cytotox inconclusive, ALOX12 inh -9%, KB-V1 MDR tox 4.1µM*, SW480 rereplic -2% and MCF10A rereplic -2%.
Screening COCCCNC(=O)COc1ccc(S(=O)(=O)NCc2ccccc2)cc1Cl returned PINK1 modulator 2%, KB-3-1 cytotox inactive, ALOX12 inh -4%, KB-V1 MDR tox 21µM*, SW480 rereplic -5% and MCF10A rereplic 1%.
Cc1cc2c3c(c1)C(C)CC(C)(C)N3C(=O)C2=O (centres undefined) was read as PINK1 modulator 6%, KB-3-1 cytotox inactive, ALOX12 inh 1%, KB-V1 MDR tox inactive, SW480 rereplic 9% and MCF10A rereplic 3%.
COc1ccc2cc(C(=O)N3CCN(S(=O)(=O)c4ccccc4)CC3)c(C)nc2c1 was read as ALOX12 inh -1%.
Screening N#CC1(C(=O)Nc2cnc3ccccc3c2)CCCC1 returned ALOX12 inh -7%.
Screening Cc1cccc(Nc2nc(N)c(C#N)c(CC#N)c2C#N)c1 returned PINK1 modulator 1%, KB-3-1 cytotox inactive, ALOX12 inh -7%, KB-V1 MDR tox inactive, SW480 rereplic -2% and MCF10A rereplic inconclusive.
Cc1ccc(SCC(=O)Nc2cccc(NC(=O)c3ccco3)c2)cc1 was read as PINK1 modulator 2%, KB-3-1 cytotox inactive, ALOX12 inh -45%, KB-V1 MDR tox 16µM*, SW480 rereplic -8% and MCF10A rereplic inconclusive.
CCOC(=O)c1[nH]c(C)c(/C(O)=C2\C(=O)C(=O)N(CCCN3CCOCC3)C2c2cccs2)c1C (centres undefined) was read as PINK1 modulator 7%, KB-3-1 cytotox inconclusive, ALOX12 inh 68%, KB-V1 MDR tox inconclusive, SW480 rereplic 13µM* and MCF10A rereplic 9.2µM*.
Screening COc1ccccc1Nc1c(-c2ccc(O)cc2)nc2ncccn12 returned ALOX12 inh -12%.
Cc1nn(Cc2ccc(C(=O)Nc3ccc(C(=O)OC(C)C)cc3)o2)c(C)c1Cl was read as PINK1 modulator 25%[38.3 µM], KB-3-1 cytotox inactive, ALOX12 inh inconclusive, KB-V1 MDR tox 23µM*, SW480 rereplic -1% and MCF10A rereplic inconclusive.
`CCN(CC)c1ccc2c(c1)oc(=O)c1c(Cl)cc(=O)oc12` gave PINK1 modulator 0%, KB-3-1 cytotox inconclusive, KB-V1 MDR tox inconclusive, SW480 rereplic 9.2µM* and MCF10A rereplic inconclusive.
O=C(Cn1nnc(-c2ccccc2)n1)N1CCC(c2nc3ccccc3s2)CC1 was read as ALOX12 inh 40µM*.
COc1ccccc1CCC(=O)Nc1ccc(OC)c(S(=O)(=O)N2CCCCC2)c1 was read as PINK1 modulator 1%, KB-3-1 cytotox inactive, ALOX12 inh -5%, KB-V1 MDR tox inactive, SW480 rereplic -7% and MCF10A rereplic 1%.
For Cc1cccc(CNc2ncnc3ccc(-c4cccnc4)cc23)c1 the results were PINK1 modulator 0%, KB-3-1 cytotox inactive, ALOX12 inh inconclusive, KB-V1 MDR tox inactive, SW480 rereplic -3% and MCF10A rereplic 13%.
`CCCc1nc2ccccc2c(=O)n1NC(=O)c1c(O)c2ccccc2n(C)c1=O` gave PINK1 modulator -1%, KB-3-1 cytotox 15µM*, ALOX12 inh 7%, KB-V1 MDR tox 5.8µM*, SW480 rereplic 8% and MCF10A rereplic 15%.
For O=C(COc1cccnc1[N+](=O)[O-])Nc1cccc(S(=O)(=O)N2CCOCC2)c1 the results were PINK1 modulator -2%, KB-3-1 cytotox inactive, ALOX12 inh 0%, KB-V1 MDR tox inactive, SW480 rereplic 1% and MCF10A rereplic 4%.
FC(F)(F)c1nc2ccccc2n2c(-c3ccc(Cl)cc3Cl)nnc12 was read as PINK1 modulator -3%, KB-3-1 cytotox 18µM*, ALOX12 inh 57%, KB-V1 MDR tox inconclusive, SW480 rereplic inconclusive and MCF10A rereplic 26%.
Screening COc1ccc(Cn2c(=O)oc3ccccc32)cc1OC returned PINK1 modulator 0%, KB-3-1 cytotox inconclusive, ALOX12 inh 13% and KB-V1 MDR tox 21µM*.
c1ccc2c(CN3CCC[C@H]3c3nc(-c4ccc(OC5CCCCC5)nc4)no3)c[nH]c2c1 was read as ALOX12 inh 7%.
Screening C=C1C(=O)[C@@]23[C@H](O)C[C@@H]4C(C)(C)CC[C@H](O)[C@@]4(C)[C@@H]2CC[C@@H]1[C@H]3O returned PINK1 modulator -2%, KB-3-1 cytotox inactive, ALOX12 inh 18%, KB-V1 MDR tox inactive, SW480 rereplic inconclusive and MCF10A rereplic 0.52µM*.
For O=C(NCC1CCCO1)c1nn2c(c1Cl)NC(c1ccc(F)cc1)CC2C(F)(F)F (centres undefined) the results were PINK1 modulator 1%, KB-3-1 cytotox inactive, ALOX12 inh 0%, KB-V1 MDR tox inconclusive, SW480 rereplic -7% and MCF10A rereplic 11%.
